# According to PMC9838217, “Structure of SALL4 zinc finger domain reveals link between AT-rich DNA binding and Okihiro syndrome”:
# Changes are numbered by the printed parent chain.
# Legend:
# Assay in all cases: HT-SELEX; high values mean tight binding
# Settings in all cases: protein: recombinant; vector His6-GST; dsDNA, one strand shown
# [1] = target: T1, SALL4 ZFC4 R900W (HT-SELEX) (Mus musculus, UniProt Q8BX22 870-940, R900W)
# T1 sequence: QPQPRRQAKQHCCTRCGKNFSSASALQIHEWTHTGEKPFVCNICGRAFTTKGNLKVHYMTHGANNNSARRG
# Summary of the method: (§1)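 Binding signal is expressed as fold change in each canonical k-mer's read fraction over the initial random library. To obtain it, 1 µg of purified recombinant mouse SALL4 zinc finger cluster 4 (residues 870–940) was incubated for 10 min at room temperature with library DNA (1.5 µg first cycle, 200 ng later cycles) in 100 µl of 10 mM Tris–HCl pH 7.5, 50 mM NaCl, poly(dI-dC) and DTT. Ni2+ bead-captured complexes went through washing, PCR amplification and reselection for up to 6 cycles, in triplicate, before MiSeq sequencing and scanning for 6-mers.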
# [2] = target: T2, SALL4 ZFC4 G921D (HT-SELEX) (Mus musculus, UniProt Q8BX22 870-940, G921D)
# T2 sequence: T1 sequence with W31R, G52D
# Summary of the method: as §1
# SALL4 ZFC4 WT (HT-SELEX) = target: T3, SALL4 ZFC4 WT (HT-SELEX) (Mus musculus, UniProt Q8BX22 870-940)
# T3 sequence: T1 sequence with W31R
# Summary of the method: as §1
Sequence,binding signal [1] [fold-change vs cycle 0],binding signal [2] [fold-change vs cycle 0],binding signal (SALL4 ZFC4 WT (HT-SELEX)) [fold-change vs cycle 0]
AGACGC,0.274 ± 0.0116,0.405 ± 0.0774,–
AGTGCC,0.287 ± 0.0119,0.444 ± 0.0567,–
CTCAAA,–,1.2 ± 0.0463,1.09 ± 0.0723
GCGCGC,0.0165 ± 0.00409,0.0747 ± 0.0529,–
CACGCC,0.137 ± 0.0218,0.251 ± 0.0597,–
AGCGCC,0.0655 ± 0.00477,0.179 ± 0.0733,–
GCTTTA,–,1.11 ± 0.0337,0.998 ± 0.0694
AGCCGC,0.0699 ± 0.00939,0.174 ± 0.0601,–
CCGAGC,0.158 ± 0.00799,0.273 ± 0.0808,–
GCTCGA,0.308 ± 0.00752,0.475 ± 0.0642,–
ATTGTG,–,1.18 ± 0.0673,1.1 ± 0.0622
CCAGGG,0.305 ± 0.0286,0.408 ± 0.0718,–
CGGCCA,0.0795 ± 0.00952,0.19 ± 0.0619,–
ATGGAG,–,1.04 ± 0.0381,0.932 ± 0.0365
CCGCAC,0.118 ± 0.0077,0.22 ± 0.0597,–
TAAGAA,–,1.87 ± 0.231,2.2 ± 0.0931
CGACGC,0.0904 ± 0.00963,0.193 ± 0.0701,–
CGGACG,0.164 ± 0.00531,0.264 ± 0.055,–
GGCGGA,0.12 ± 0.0101,0.238 ± 0.0604,–
CGGCCG,0.0289 ± 0.00511,0.105 ± 0.0554,–
GGCGCC,0.0274 ± 0.00854,0.102 ± 0.0477,–
GGCGAC,0.0863 ± 0.00668,0.208 ± 0.0638,–
GTGCCA,0.266 ± 0.0277,0.416 ± 0.0672,–

Sequence,binding signal [1] [fold-change vs cycle 0],binding signal [2] [fold-change vs cycle 0],binding signal (SALL4 ZFC4 WT (HT-SELEX)) [fold-change vs cycle 0]
ATCCTG,–,1.02 ± 0.0414,0.879 ± 0.0324
GCATAA,–,1.105 ± 0.0098,1.13 ± 0.0858
AGGATG,–,1.04 ± 0.0274,0.903 ± 0.0399
CATCGC,0.317 ± 0.0166,0.45 ± 0.0668,–
CGCCAC,0.103 ± 0.0044,0.216 ± 0.0502,–
AGCGCT,0.189 ± 0.0213,0.343 ± 0.109,–
GCACCA,0.324 ± 0.0178,0.451 ± 0.0674,–
CGCCTA,0.26 ± 0.0104,0.413 ± 0.0625,–
CCCGGA,0.231 ± 0.0171,0.334 ± 0.0568,–
CGCCCA,0.107 ± 0.00392,0.227 ± 0.0707,–
CGCCCC,0.0728 ± 0.00775,0.173 ± 0.0648,–
CGCCAG,0.103 ± 0.00325,0.214 ± 0.0676,–
ACCGAC,0.345 ± 0.0112,0.497 ± 0.0584,–
GCGACC,0.112 ± 0.0125,0.237 ± 0.0806,–
TCGTAA,1.29 ± 0.0564,1.25 ± 0.113,–
GATGGC,0.36 ± 0.0133,0.489 ± 0.0668,–
CCGCAG,0.123 ± 0.0191,0.234 ± 0.0772,–
ACGCGG,0.111 ± 0.0165,0.205 ± 0.0613,–
ATCCGC,0.279 ± 0.016,0.426 ± 0.0842,–
CGCGCG,0.0217 ± 0.00502,0.0939 ± 0.0507,–
CGGGAG,0.27 ± 0.0161,0.381 ± 0.0867,–
TGCGCA,0.136 ± 0.00666,0.263 ± 0.0848,–
ACTGCG,0.289 ± 0.0171,0.407 ± 0.0604,–

Sequence,binding signal [1] [fold-change vs cycle 0],binding signal [2] [fold-change vs cycle 0],binding signal (SALL4 ZFC4 WT (HT-SELEX)) [fold-change vs cycle 0]
GCCGGC,0.0318 ± 0.0022,0.112 ± 0.0697,–
ACGCGA,0.245 ± 0.0174,0.365 ± 0.0478,–
GGCCTA,0.299 ± 0.00892,0.443 ± 0.0788,–
CGACAG,0.332 ± 0.0161,0.469 ± 0.0472,–
ACCCGC,0.145 ± 0.00827,0.259 ± 0.0632,–
CTGCGA,0.28 ± 0.0255,0.404 ± 0.0745,–
CAGGCC,0.16 ± 0.0134,0.277 ± 0.0643,–
GCATGC,0.3 ± 0.0114,0.437 ± 0.0507,–
AAGGCC,0.32 ± 0.0161,0.435 ± 0.0818,–
GCGTGA,0.325 ± 0.00871,0.455 ± 0.056,–
GTGCAC,0.313 ± 0.0179,0.456 ± 0.0786,–
CCAGGC,0.174 ± 0.0159,0.302 ± 0.0679,–
GAAGTA,1.6 ± 0.0945,1.43 ± 0.121,–
CCGCTA,0.299 ± 0.0278,0.434 ± 0.0518,–
CGGACA,0.354 ± 0.00613,0.472 ± 0.0628,–
CGCGGA,0.105 ± 0.00959,0.199 ± 0.0519,–
CTCGCA,0.319 ± 0.0197,0.471 ± 0.0656,–
GCCACA,0.251 ± 0.0128,0.391 ± 0.0588,–
GCCCAA,0.245 ± 0.0152,0.387 ± 0.0671,–
CCCCGA,0.246 ± 0.0185,0.358 ± 0.0831,–
GCCGAA,0.189 ± 0.0081,0.319 ± 0.0704,–
GTGCGA,0.265 ± 0.00784,0.4 ± 0.0639,–
GCAGAC,0.369 ± 0.0281,0.48 ± 0.0825,–

Sequence,binding signal [1] [fold-change vs cycle 0],binding signal [2] [fold-change vs cycle 0],binding signal (SALL4 ZFC4 WT (HT-SELEX)) [fold-change vs cycle 0]
CAACGC,0.263 ± 0.00747,0.409 ± 0.0649,–
CCCGCA,0.139 ± 0.0116,0.246 ± 0.066,–
CGCGCA,0.0534 ± 0.00681,0.139 ± 0.0597,–
CCCAGG,0.297 ± 0.008,0.401 ± 0.05,–
TCGCGA,0.248 ± 0.0259,0.374 ± 0.0699,–
CTGCGC,0.08 ± 0.0196,0.173 ± 0.0775,–
CATGCG,0.296 ± 0.011,0.441 ± 0.076,–
CCGGCG,0.0367 ± 0.00313,0.128 ± 0.0641,–
GGGCAC,0.144 ± 0.00697,0.281 ± 0.0804,–
GCCAAC,0.279 ± 0.0168,0.415 ± 0.0905,–
ACGGCC,0.0993 ± 0.00797,0.206 ± 0.0649,–
AACCGC,0.258 ± 0.0187,0.396 ± 0.0835,–
ACGCTC,0.345 ± 0.00842,0.503 ± 0.071,–
TGCCCA,0.29 ± 0.00772,0.437 ± 0.0679,–
GCCGCA,0.0591 ± 0.00535,0.149 ± 0.0608,–
CAGCCC,0.16 ± 0.0179,0.287 ± 0.0742,–
CAGCGG,0.136 ± 0.019,0.242 ± 0.0833,–
GATGCC,0.3346 ± 0.00318,0.49 ± 0.0663,–
AGGCGA,0.276 ± 0.00793,0.438 ± 0.0693,–
GACGCC,0.116 ± 0.00704,0.225 ± 0.0674,–
GCCTCC,0.209 ± 0.0253,0.334 ± 0.0802,–
AGCGCG,0.0579 ± 0.00565,0.159 ± 0.0595,–
CTCGCC,0.139 ± 0.00418,0.273 ± 0.0725,–

Sequence,binding signal [1] [fold-change vs cycle 0],binding signal [2] [fold-change vs cycle 0],binding signal (SALL4 ZFC4 WT (HT-SELEX)) [fold-change vs cycle 0]
GACGAC,0.342 ± 0.0283,0.474 ± 0.0702,–
CCGCAA,0.234 ± 0.0164,0.347 ± 0.0535,–
CCTGGC,0.162 ± 0.00687,0.281 ± 0.075,–
GCGGAC,0.125 ± 0.0161,0.239 ± 0.0553,–
GTCGCA,0.215 ± 0.0161,0.341 ± 0.0831,–
ACTGCC,0.333 ± 0.0151,0.469 ± 0.0726,–
CCAGCG,0.131 ± 0.0133,0.245 ± 0.0689,–
CAGGGC,0.185 ± 0.0225,0.31 ± 0.0787,–
CCCCCC,0.217 ± 0.0203,0.314 ± 0.0628,–
CACAGC,0.324 ± 0.0122,0.442 ± 0.0707,–
CCAGCC,0.149 ± 0.0151,0.273 ± 0.0654,–
CGACCG,0.146 ± 0.0139,0.263 ± 0.0799,–
GCTCCC,0.239 ± 0.0043,0.357 ± 0.0785,–
CGCTAC,0.3 ± 0.026,0.426 ± 0.0556,–
CTGGCA,0.281 ± 0.0156,0.413 ± 0.0619,–
CGCCGC,0.0234 ± 0.0032,0.091 ± 0.0475,–
CCCGCC,0.0634 ± 0.0031,0.164 ± 0.0698,–
GCTGGA,0.37 ± 0.0454,0.484 ± 0.0925,–
CTGGGC,0.152 ± 0.021,0.273 ± 0.0783,–
ACGCAG,0.305 ± 0.0196,0.422 ± 0.0649,–
CCGGGA,0.237 ± 0.0178,0.341 ± 0.0693,–
CCGACA,0.311 ± 0.0211,0.462 ± 0.0665,–
